High-throughput results (PubChem)
TDP1 cell noCPT: qHTS for Inhibitors of human tyrosyl-DNA phosphodiesterase 1 (TDP1): qHTS in cells in absence of CPT; DT40 Tdp1-/- hTDP1 cells, no CPT, ATP luminescence, 48 h; Potency, µM (highest dose often 46.2 µM), without a hit: at the highest dose activity change, negative = growth inhibition, actives largely listed as inhibitors; hit rate 15% among 420,000; AID 686978, 2013; note: potency is the fitted concentration of half-maximal effect; nearly all actives have a fitted effect of over 55% in size
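DT40 Tdp1-/-;hTDP1 cells, no CPT (DMSO vehicle only), 400 cells/well; compounds pin-transferred; ≥48 hr, 37 °C; CellTiter-Glo 30 min RT dark, luminescence read.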
DT40 TDP1 CPT: qHTS for Inhibitors of human tyrosyl-DNA phosphodiesterase 1 (TDP1): qHTS in cells in presence of CPT; chicken DT40 Tdp1-/-;hTDP1 cells + 20 nM CPT, ATP luminescence, 48 h; Potency, µM (titrated, usually from 46.2 µM), inactives show top-dose activity change, negative = growth inhibition, usual class: inhibitors; hit rate 12% among 420,000; AID 686979, 2013; note: potency is the fitted concentration of half-maximal effect; nearly all actives have a fitted effect of over 55% in size
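Chicken DT40 Tdp1-/- cells complemented with human TDP1, 400 cells/well, exposed to compounds plus 20 nM camptothecin for at least 48 h at 37 C; viability read as ATP content by CellTiter-Glo luminescence.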
IL-1B inflam inh: qHTS for Inhibitors of Inflammasome Signaling: IL-1-beta AlphaLISA Primary Screen. hit rate 4.7% among 360,000. AID 743279, 2014. THP-1 LPS/ATP IL-1B secretion, AlphaLISA, 16 h; stronger effect = lower value. activity change, % at 57.5 µM; in the data active = activity change below about -50%; inconclusive = mostly about -30% to -49%
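THP-1 cells pretreated 1 hr with compounds (up to 57.5 uM final), then stimulated with LPS (250 ng/mL final) plus ATP (1.25 mM final); secreted IL-1B measured by AlphaLISA after 16 hr, decreased signal indicating inhibition.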
HT1080-NT tox: qHTS for induction of synthetic lethality in tumor cells producing 2HG: qHTS for the HT-1080-NT fibrosarcoma cell line | HT-1080-NT fibrosarcoma viability, CellTiter-Glo ATP luminescence, 48 h | Potency, µM (titrated, usually from 46.1 µM), for inactives: at the highest dose activity, negative = less viability, usual class: cytotoxic | hit rate 1.6% among 360,000 | AID 686970, 2013;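 note: NT is the 2HG producing partner of a matched IDH1 knockdown line; potency is the fitted concentration of half-maximal effect; 0% = DMSO-treated cells and -100% = media-only wells without cells; nearly all actives have a fitted effect of over 55% in size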
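HT-1080-NT fibrosarcoma cells (2HG-overproducing), 750 cells/well in RPMI with 5% FBS, dosed after 2 h and incubated 48 h at 37C. CellTiter-Glo luminescence normalized to DMSO and no-cell wells; concentration-response curves fitted and classed.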
12-LOX inh: Primary qHTS assay for inhibitors of human arachidonate 12S-lipoxygenase (ALOX12): Round 2 | purified 12hLO, xylenol orange hydroperoxide absorbance | Potency, µM (titrated, usually from 108 µM), without a hit: at the top dose activity change, negative = inhibition, actives largely listed as inhibitors | AID 1671190, 2021 | hit rate 1.1% among 580,000 | Polyunsaturated fatty acid lipoxygenase ALOX12 (Homo sapiens), P18054; note: potency is the fitted concentration of half-maximal effect
Target sequence (P18054 whole entry, looked up): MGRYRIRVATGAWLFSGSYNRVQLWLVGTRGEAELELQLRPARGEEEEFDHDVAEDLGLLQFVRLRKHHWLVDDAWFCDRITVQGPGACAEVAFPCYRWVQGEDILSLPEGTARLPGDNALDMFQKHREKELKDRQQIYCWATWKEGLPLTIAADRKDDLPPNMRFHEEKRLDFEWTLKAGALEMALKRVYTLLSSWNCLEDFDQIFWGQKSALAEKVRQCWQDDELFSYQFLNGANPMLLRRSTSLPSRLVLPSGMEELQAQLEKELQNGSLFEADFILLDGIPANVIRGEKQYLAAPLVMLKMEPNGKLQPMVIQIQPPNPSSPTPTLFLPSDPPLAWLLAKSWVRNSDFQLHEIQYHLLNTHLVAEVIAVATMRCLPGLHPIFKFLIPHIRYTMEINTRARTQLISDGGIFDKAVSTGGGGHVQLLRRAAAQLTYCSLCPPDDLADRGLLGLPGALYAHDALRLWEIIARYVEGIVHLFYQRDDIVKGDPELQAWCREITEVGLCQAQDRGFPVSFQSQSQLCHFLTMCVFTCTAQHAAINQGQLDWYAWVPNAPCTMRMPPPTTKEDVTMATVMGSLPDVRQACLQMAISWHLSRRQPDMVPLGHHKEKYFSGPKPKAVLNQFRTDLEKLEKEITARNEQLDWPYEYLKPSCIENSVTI
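Hydroperoxide product was detected by ferrous iron/xylenol orange as the 573 to 405 nm absorbance ratio. Arachidonic acid at 40 uM (final) was turned over for 30 min at room temperature by 150 nM human 12hLO, pH 7.0 Hepes buffer, after 15 min compound preincubation.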
HT1080 IDH1KD tx: qHTS for induction of synthetic lethality in tumor cells producing 2HG: qHTS for the HT-1080-IDH1KD cell line; Potency, µM (series often up to 46.1 µM), for the others: at the highest dose activity, negative = toxicity, actives largely listed as cytotoxic; HT-1080 IDH1 knockdown viability, ATP luminescence, 48 h; hit rate 2% among 360,000;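 note: potency is the fitted concentration of half-maximal effect; 0% = DMSO wells and -100% = cell-free medium wells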
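In this qHTS, HT-1080 cells depleted of IDH1 are exposed for 48 h at 37 °C to compound titrations. Toxicity is scored from CellTiter-Glo luminescence, with DMSO as full viability and medium alone as none.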
Numbers without * were called inactive; ? = inconclusive; / = no result shown; [ ] = remark or other dose. The entries come from a sample that favours hits as a whole. Unless noted, calls come from the whole dose curve; as a rule, active = well fitted curve in the direction sought with a large enough effect; inconclusive = small, poorly fitted or top-dose-only effect, or another doubt; inactive = no such curve, though single readings can be large; an effect the other way counts as inactive or inconclusive. Unless noted, % is set by controls: 0 for no effect and ±100 for the full control effect.

SMILES | TDP1 cell noCPT | DT40 TDP1 CPT | IL-1B inflam inh | HT1080-NT tox | 12-LOX inh | HT1080 IDH1KD tx
CCOC(=O)/C=c1\s/c(=C\c2ccccc2C)c(=O)n1CC(=O)NCc1ccc2c(c1)OCO2 | ? | ? | 16 | ? | -27% | ?
Cc1ccc(C)c(NC(=O)CSc2ccc3nc(-c4ccccc4)cn3n2)c1 | ? | ? | / | / | 1% | /
Cc1ccc(S(=O)(=O)N(C)C[C@H]2Oc3cc(C#Cc4ccccc4)ccc3S(=O)(=O)N([C@H](C)CO)C[C@@H]2C)cc1 | 9.2µM* | 10µM* | 33 | 0% | 8% | -3%
CCOC(=O)c1cc(-c2ccccc2)n(CCC(=O)Nc2nc3c(C)cccc3s2)c1C | 13µM* | 13µM* | / | / | ? | /
Cc1ccc(F)cc1-c1nc(NC(C)C)nc2cc(-c3ccccc3)sc12 | 18µM* | ? | ? | -16% | ? | ?
COc1ccc(OC)c(NC(=O)CSc2ccc(-c3sc(C)nc3C)nn2)c1 | 13µM* | 15µM* | / | / | -23% | /
CCN(C(=O)Cc1nc(-c2ccc(OC)cc2)no1)c1cccc(Cl)c1 | 16µM* | ? | / | / | -7% | /
O=c1oc2ccc(Cl)cc2cc1-c1nnc(Nc2cccc(C(F)(F)F)c2)s1 | 2.6µM* | ? | -7 | -3% | -5% | 8%
COCCNc1nc(Oc2ccc(C(N)=O)cc2)c2sccc2n1 | ? | ? | -20 | -25% | 1% | -4%
CC(C)NC(=O)CSCc1c(Cl)cccc1Cl | 15µM* | ? | -8 | 7% | 73% | -1%
COc1ccc(N2CCN(c3nc(-c4cccs4)nc4ccccc34)CC2)cc1 | 23µM* | ? | 9 | 13% | -9% | 1%
O=c1[nH]ccn1C1CCN(Cc2ccc(OC(F)(F)F)cc2)CC1 | / | / | / | / | 16%[176 µM] | /
CN(C)CCNCc1ccco1 | / | / | / | / | -23% | /
O=C(NCCc1ccccc1)N1CCC(OC2CCN(Cc3ccccc3)CC2)CC1 | / | / | / | / | 37% | /
COC(=O)c1scc(-c2ccc(C)cc2)c1S(=O)(=O)Nc1cc(OC)c(OC)c(OC)c1 | ? | 21µM* | / | / | -26% | /
CCCNC(=O)C1(C)CCN(Cc2ccc(C(=O)OCC)cc2)C1 (centres undefined) | 16µM* | ? | 41 | 5% | -7% | 2%
COc1ccc(C(NC(=O)C2CCN(Cc3ccc(Oc4ccccc4)cc3)CC2)c2ccccc2C)cn1 (centres undefined) | 18µM* | 21µM* | ? | 16µM* | ? | ?
COc1ccc(C(=O)/C=C/c2ccccc2OC)c(OC(=O)c2ccc([N+](=O)[O-])cc2)c1 | ? | ? | -97* | 11% | 0% | 9%
COc1ccc(-c2nnc3sc(CCN4C(=O)c5ccccc5C4=O)nn23)cc1 | ? | -17% | 2 | -2% | -12% | -5%
CCC(C)c1ccc(-c2csc(NC(=O)C3CCN(C(=O)c4ccoc4)CC3)n2)cc1 (centres undefined) | / | / | / | / | -19% | /
O=C(Nc1ccccc1)c1cc(C2CCCCN2S(=O)(=O)Cc2cccc(C(F)(F)F)c2)on1 (centres undefined) | ? | 21µM* | -28 | 2% | 10% | 21%
CCOC(=O)c1ccc(-c2c(-c3ccc4c(c3)OCO4)noc2C)cc1F | ? | 16µM* | 20 | -1% | 1% | -10%
CC(=O)c1ccc(NC(=O)[C@@]2(CC(=O)O)CC(c3ccc(C)cc3)=NO2)cc1 | / | / | / | / | -23% | /
O=C1Nc2c(Cl)cc(Cl)cc2C12Nc1ccccc1S2 (centres undefined) | / | / | / | / | 35µM* | /
CCc1ccc2oc(C(=O)Nc3c(C)cccc3C)cc(=O)c2c1 | / | / | / | / | 2% | /
SMILES | TDP1 cell noCPT | DT40 TDP1 CPT | IL-1B inflam inh | HT1080-NT tox | 12-LOX inh | HT1080 IDH1KD tx
CC(C)CN1C(=O)c2cccn2CC1C(=O)NCC1CC1 (centres undefined) | / | / | / | / | 13% | /
CCOC(=O)C(=O)N(C)c1c(CC)nc2c(OCc3ccccc3)cccn12 | -27% | -20% | 1 | 24% | 0% | 0%
Cn1cnc([N+](=O)[O-])c1S(=O)(=O)Oc1ccc(Cl)cc1 | 2.1µM* | 0.65µM* | -97* | 21µM* | 1% | 16µM*
NC(=O)CC(NC(=O)c1cccc(Br)c1)c1ccc(N2CCN(c3ccccn3)CC2)c([N+](=O)[O-])c1 (centres undefined) | 13µM* | 15µM* | 12 | 12% | ? | 1%
COc1ccccc1-c1cc(C(=O)Nc2cccnc2)no1 | 0.46µM* | 0.46µM* | 43 | 0.32µM* | -4% | 0.25µM*
COc1cccc(CNC(=O)CSc2n[nH]c(-c3ccccc3Cl)n2)c1OC | -23% | -28% | / | / | -22% | /
O=[N+]([O-])c1ccc(N2CCCC2)nc1 | -10% | 0% | / | 5% | 0% | 24%
CC(C)c1ccccc1NC1=NS(=O)(=O)c2ccccc21 | / | / | / | / | -62% | /
CCCCC1=CC2=CC(=O)C(C)(OC(=O)CC)C(=O)C2=CN1c1cccc(C#N)c1 (centres undefined) | -17% | ? | 63 | -4% | ? | -6%
COC(=O)C1(C)CCc2c(ccc3ccccc23)C1=O (centres undefined) | -25% | -21% | 44 | 2% | -6% | 9%
CCCSc1ccc([C@@H]2[C@H]3C(=O)N(C)C(=O)[C@H]3[C@]3(C(=O)OC)CCCN23)cc1OC | -15% | -3% | -11 | -2% | ? | -1%
CN(Cc1ccc(Cl)cc1)C(=O)CNC(=O)C12CC3CC(CC(C3)C1)C2 | ? | 18µM* | -7 | 7% | 384% | -20%
Cc1ccc(O)c(NC(=S)NC(=O)Cc2ccc(Cl)cc2)c1 | ? | ? | 86 | ? | 7% | ?
